“And” between values parts separate entries of the source, which are not always exact repeats. Identical values can stand only once. Results filed as inconclusive are left out. The source made the active and inactive calls. Unless noted, no cut-off is given here; in the data, nearly all actives have AC50 up to about 27 µM.

The results in this text go back to PubChem BioAssay.

Experiment [1] is described as follows: growth inhibition of DIPG glioma cells, dose response, cell-based, SU-DIPG-XIII, MIPE4.0, CellTiter-Glo, qHTS (AID 1347061; cut-off not given, nearly all actives have AC50 up to about 37 µM;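 note: cells exposed to compound for 48 hours before readout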). Particulars: SU-DIPG-XIII viability, CellTiter-Glo ATP luminescence.
The nature of experiment [2]: growth inhibition of DIPG glioma cells, dose response, cell-based, JHH-DIPG-1, MIPE4.0, CellTiter-Glo, qHTS (AID 1347062).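 For AC50: cells exposed to compound for two days before readout.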 Particulars: JHH-DIPG-1 viability, CellTiter-Glo ATP luminescence. (Cellular ATP, detected with luciferase, serves as a proxy for viable cell number.)
The nature of experiment [3]: SU-DIPG-VI glioma cell viability, MIPE4.0 library, CellTiter-Glo luminescence, qHTS (AID 1347066; cut-off not given, nearly all actives have AC50 up to about 30 µM;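 note: cells exposed to compound for 48 hours before readout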). Particulars: CellTiter-Glo ATP luminescence.
Experiment [4] can be described thus: viability loss in pontine glioma line – cell-based, SU-DIPG-XXV, MIPE5.0, CellTiter-Glo, qHTS, dose response (AID 1347065; cut-off not given, nearly all actives have AC50 up to about 26 µM;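 note: cells exposed to compound for 48 hours before ATP readout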). As to conditions: CellTiter-Glo ATP luminescence.
Experiment [5] can be described thus: JHH-DIPG-1 glioma cell viability, MIPE5.0 library, CellTiter-Glo luminescence, qHTS (AID 1347067; cut-off not given, nearly all actives have AC50 up to about 26 µM;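 note: cells exposed to compound for 48 hours before readout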). Particulars: JHH-DIPG-1 glioma viability, CellTiter-Glo ATP luminescence.
Experiment [6] is described as follows: SU-DIPG-XXV glioma cell viability, MIPE5.0 library, qHTS (AID 1347068; cut-off not given, nearly all actives have IC50 up to about 30 µM;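 for IC50: cells exposed to compound for 48 hours before viability readout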).
Experiment [7] is described as follows: sensitizers of A549 cells to miR-34 induction, primary screen, imaging, A549 dox-inducible miR-34, nuclei and caspase counts (AID 1347080;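 active = compounds whose cell count with miR-34 switched on is under 0.7 times the count with it off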). Particulars: A549 miR-34 inducible, Hoechst nuclei count, 48 h.
Experiment [8] is described as follows: survival rescue of mitochondrial mutant cells in low glucose, primary screen, MELAS cybrids, Rieske KO mouse fibroblasts, CellTiter-Glo (AID 1508586;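 active = mean z-score across replicates of 1.96 or higher in either the MELAS or the Rieske mutant cell line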;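 note: z relative to plate mean and SD of compound and empty wells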).
Experiment [9] is described as follows: growth inhibition of DIPG glioma cells, dose response, cell-based, SU-DIPG-XIII, MIPE5.0, CellTiter-Glo, qHTS (AID 1347064; cut-off not given, nearly all actives have AC50 up to about 23 µM). As to conditions: SU-DIPG-XIII viability, CellTiter-Glo ATP luminescence.
Experiment [10] can be described thus: modifiers of HSF1 nuclear foci, imaging, Selleck Cancer Library (AID 1347162; in the data active = plate-normalised HSF1 focus index below about 0.46). Particulars: human cells, at 10 µM; SSMD: measured here: HSF1 foci SSMD mean; cell count: measured here: cell number; plate-normalised HSF1 focus index: stronger effect = lower value.
The mark [11] stands for this setting: stronger effect = lower value, cell number ratio, induced over uninduced.
Setting [12] is: measured here: relative caspase fold change +Dox/-Dox.
Where [13] appears, read: measured here: total cells with miR-34 induction, stronger effect = lower value.
[14] abbreviates: measured here: total cells without miR-34 induction.
[15] abbreviates: MELAS cybrid survival, CellTiter-Glo 48 h, stronger effect = higher value.
Where [16] appears, read: Rieske KO mouse fibroblast survival, CellTiter-Glo 72 h.

In the case of `COc1cc(N2CCN(C)CC2)ccc1Nc1nc(N)c(C(=O)c2c(Cl)cccc2Cl)s1`, the result in experiment [1], in experiment [2] and in [3] was inactive.
For orientation: AC50 means the midpoint of the concentration-response curve, whichever way the signal moves. Consider `CN1CCc2c(n(Cc3ccc(C(=O)NO)cc3)c3ccccc23)C1`, for which the compound was classed as inactive in experiment [1]. In addition, the AC50 was 23.5 µM (active) in experiment [2] and 18.6 µM (active) in experiment [4].
In the case of `CCCCC(=O)O[C@]1(C(=O)CO)[C@H](C)C[C@H]2[C@@H]3CCC4=CC(=O)C=C[C@]4(C)[C@@]3(F)[C@@H](O)C[C@@]21C`, the outcome in [1], in experiment [2] and in [3] was inactive.
Regarding `COc1cc2c(cc1OC)CN(CCc1ccc(NC(=O)c3cc(OC)c(OC)cc3NC(=O)c3cnc4ccccc4c3)cc1)CC2`, the AC50 in experiment [1] was 20.9 µM (active). In addition, the compound was called inactive in experiment [2], in [4], in [5] and in experiment [6]. Also, the fold change in [7] (setting [11]) is 0.948 (inactive); in experiment [7] (setting [12]) it was 0.402. In addition, the results for the cell count in experiment [7] (setting [13]) and in [7] (setting [14]) were 8470 and 8940, respectively. Also, the figures for the z-score in experiment [8] (setting [15]) and in experiment [8] (setting [16]) were -0.604 (inactive) and 0.309, respectively.
Turning to `CCN1CCN(C(=O)N[C@H](C(=O)N[C@@H]2C(=O)N3C(C(=O)O)=C(CSc4nnnn4C)CS[C@@H]23)c2ccc(O)cc2)C(=O)C1=O`, the outcome in experiment [1], in [2] and in experiment [3] was inactive.
Consider `CC1(C)OC2CC3C4CC(F)C5=CC(=O)C=CC5(C)C4C(O)CC3(C)[C@]2(C(=O)CO)O1` (stereo partly specified), for which the compound was classed as inactive in [1], in [2] and in experiment [3].
As for `O=c1c(-c2ccc(O)cc2)coc2cc(OC3O[C@H](CO)[C@@H](O)[C@H](O)[C@H]3O)cc(O)c12` (stereo partly specified), in experiment [1], the AC50 is 20.9 µM (active). Moreover, the outcome in experiment [2] and in experiment [3] was inactive.
As for `CCOC(=O)N[C@@H]1CC[C@@H]2[C@@H](C1)C[C@H]1C(=O)O[C@H](C)[C@H]1[C@H]2/C=C/c1ccc(-c2cccc(F)c2)cn1`, the call in experiment [1], in experiment [2], in experiment [9], in experiment [3], in experiment [5] and in experiment [6] was inactive.
On to `COCCNCCCn1c(C(=O)CF)c(-c2ccc(C)cc2)c2c(N)ncnc21`, for which the result in experiment [1], in experiment [2], in experiment [9], in experiment [5] and in experiment [6] was inactive.
`Clc1cc(Cl)cc(CNc2ncncc2-c2ccc3c(c2)OCO3)c1`: the outcome in experiment [1], in [2] and in [3] was inactive.
Take `COc1cc(Oc2ccnc3cc(OC)c(OC)cc23)ccc1NC(=O)NC(C)c1nccs1` (stereo unspecified): the compound was called inactive in experiment [1], in experiment [2], in experiment [9], in [3], in experiment [5] and in [6]. This compound also came in with an SSMD in experiment [10] of 1.89. In experiment [10], this compound registered a cell count of 6450. Also, the plate-normalised HSF1 focus index in experiment [10] is 1.1 (inactive).
Take `COc1ccc(Cc2nccc3cc(OC)c(OC)cc23)cc1OC`: the compound was called inactive in experiment [1], in experiment [2], in [9], in experiment [4] and in experiment [3].
For the compound `OCc1ccc(-c2nn(Cc3ccccc3)c3ccccc23)o1`, the compound was called inactive in experiment [1], in experiment [2], in experiment [3] and in experiment [6]. In addition, the AC50 in [5] is 23.5 µM (active). In addition, the fold change was 0.905 (inactive) and 0.927 (inactive) and 0.926 (inactive) in experiment [7] (setting [11]); 1.2 and 0.954 and 0.941 in [7] (setting [12]). The cell count was 5070 and 1870 and 4400 in experiment [7] (setting [13]); 5600 and 2020 and 4750 in [7] (setting [14]).
By IC50 is commonly meant the midpoint of a concentration-inhibition curve. On to `O=C(NCc1ccccc1)[C@H](Cc1ccccc1)NC(=O)[C@H]1O[C@@H]1C(=O)NCCc1ccc(O)cc1`, for which the compound was called inactive in experiment [1], in [2], in experiment [4] and in experiment [3]. Further, the IC50 in experiment [6] is 18.6 µM (active).
With `CCCn1c(=O)c2[nH]c(C34CC5CC3C[C@@H](C5)C4)nc2n(CCC)c1=O`, the compound was called inactive in experiment [1], in experiment [2], in [3] and in experiment [6].
In the case of `O=C(O)C1(Cc2cccc(Nc3nccs3)n2)CCC(Oc2cccc(Cl)c2F)CC1` (stereo unspecified), the result in [1], in experiment [2], in experiment [9], in [3] and in [6] was inactive. The figures for the fold change in experiment [7] (setting [11]) and in experiment [7] (setting [12]) were 1.01 (inactive) and 0.491, respectively. Further, the cell count was 3320 in experiment [7] (setting [13]) and 3280 in experiment [7] (setting [14]). The z-score in experiment [8] (setting [15]) is -0.373 (inactive); in experiment [8] (setting [16]) it was 0.69.
